The results in this text go back to ChEMBL document CHEMBL3988442, “University of Dundee, Small-Polar-MMV Screening Library” (2021).

Screen size: about 48,000 compounds; about 13,000 (27%) showed an effect of 50% or more. The list shows a part of the results.

In this experiment the test system is Wolbachia pipientis. The experiment in a line: Anti-Wolbachia Cell-Based Screen. The experiment is classed as functional. Set-up: scale not given: in the data most compounds retested in dose-response had high values. Particulars: 5 µM.
On to `O=c1cc(N2CCNCC2)cnn1CCc1ccc(F)cc1`, for which the “Percent Effect” value is recorded as -7.094%.

Consider `Cc1cccc(CC(=O)N2CCN(c3nccn3C)CC2)c1.Cl`, for which the “Percent Effect” value came out at 119.3%.

Consider `CC1(C)CC(CC(=O)N2CC(C)(C)[C@@](C)(O)C2)CC(C)(C)N1`, for which the “Percent Effect” value is given as -10.88%.

Consider `O=c1c2ccccc2nc2n1CCC2O` (configuration not stated), for which the “Percent Effect” value was 1.424%.

In the case of `Cc1ccc2cc(C3(O)CCN(C(=O)CN4CCCC4)CC3)ccc2n1`, the “Percent Effect” value is -0.9065%.

As to `O=C(COCC1CCCO1)N(Cc1cccnc1)c1ccc(F)cc1` (configuration not stated), the “Percent Effect” value came out at 100.3%.

As for `COc1ccc(CN2CCN(C(C)c3nc(C4CC4)no3)CC2)cc1` (configuration not stated), the “Percent Effect” value was 8.61%.

Take `COCC(=O)N1CCC2(CC1)CC(COC)N(c1ncccn1)C2.O=C(O)C(F)(F)F` (configuration not stated): the “Percent Effect” value is given as -2.409%.

For `Cc1ccn(-c2ccccc2NCc2ccccn2)n1`, the “Percent Effect” value is 5.866%.

As to `CC(C)(C)c1nc(CC(=O)NC2CCN(C3CC3)C2)cs1` (configuration not stated), the “Percent Effect” value was -2.238%.

For `CC(C)c1nccn1CCCNC(=O)c1ccc(-c2cnn(C)c2)nc1`, the “Percent Effect” value is 3.735%.

Regarding `CCC(C(=O)N(C)C)N1CCC(c2nccn2Cc2cscn2)CC1` (configuration not stated), the “Percent Effect” value is reported as -0.1258%.

Take `COc1cccc(/C=C/CCN2CCN(S(C)(=O)=O)CC2)c1`: the “Percent Effect” value is on record as -6.634%.

For the compound `Cc1nc(CCC(N)=O)cc(C2CCCN2S(C)(=O)=O)n1` (configuration not stated), the “Percent Effect” value is recorded as 118%.

Consider `Cc1noc(C(C)N2CCN(CCn3ccccc3=O)CC2)n1` (configuration not stated), for which the “Percent Effect” value amounted to 1.866%.

With `O=C(c1ccccc1F)N(CCCO)S(=O)(=O)c1cccs1`, the “Percent Effect” value is listed as 2.629%.

As for `Brc1cc2c(cc1CN1CCC(N3CCCCC3)CC1)OCCO2`, the “Percent Effect” value was -3.138%.

Consider `COC(=O)C(C)(C)NC(=O)c1cc(COc2ccccc2OC)[nH]n1`, for which the “Percent Effect” value turned out to be -6.385%.

For `CCOc1nnc(CN(Cc2ccccc2)CC(O)c2ccco2)s1` (configuration not stated), the “Percent Effect” value is 2.067%.

On to `COCc1nc(CNC2CCSCC2)no1`, for which the “Percent Effect” value is on record as -3.755%.

For the compound `CS(=O)(=O)N1CCC2(CC1)CN(CC1CCOC1)c1ccccc12.O=C(O)C(F)(F)F` (configuration not stated), the “Percent Effect” value is given as 90.82%.

In the case of `CN1CCN(C)C2(CCN(Cc3ccc(C4CCCCO4)o3)CC2)C1` (configuration not stated), the “Percent Effect” value was 27.87%.

For `Cc1nc(CC(=O)N2CCCC2c2nc(-c3ccccc3)no2)cs1` (configuration not stated), the “Percent Effect” value was -0.9344%.

On to `O=C(c1c[nH]nn1)N1CCN(C(c2ccccc2)C(F)(F)F)CC1` (configuration not stated), for which the “Percent Effect” value came out at 0.659%.

For `COc1cc(C)cc(C(C(=O)O)N(C)CCN2CCCC2)c1OC` (configuration not stated), the “Percent Effect” value is reported as -1.945%.

For `Cc1nnc(SCCC(=O)N(C)Cc2ccc(Cl)s2)[nH]1`, the “Percent Effect” value is 6.778%.

On to `Cc1nc[nH]c1-c1nccn1-c1cccc(CN2CCCC2)c1`, for which the “Percent Effect” value is recorded as 12.04%.

`COc1ccc2c(ccn2CCC(=O)/N=c2\[nH]nc(C3CCCO3)s2)c1` (configuration not stated): the “Percent Effect” value was found to be 126.4%.

`CC(=O)NCCC1CCCCN1S(=O)(=O)c1ccc2ccccc2c1` (configuration not stated): the “Percent Effect” value is 104.3%.

`CSCCN1CCN(c2nc(N)ncc2C)CC1`: the “Percent Effect” value was -15.55%.

Take `CCCN1CCC(CC(=O)NCc2cc(C)nn2C)CC1`: the “Percent Effect” value is -10.83%.

For `CN(CC(=O)N1CCC(C(O)c2ccccc2)CC1)c1cnccn1` (configuration not stated), the “Percent Effect” value is on record as -4.983%.

For the compound `Cc1noc(C)c1CNc1ccc2nc(C3CC3)sc2c1`, the “Percent Effect” value was -3.579%.

As for `CN(C)C(=O)c1c[nH]nc1C1CCN(S(=O)(=O)c2cccc(Cl)c2)CC1`, the “Percent Effect” value is given as 103%.

In the case of `COCc1cnc2n1CCN(C(=O)c1cn(C)c3ccccc13)C2C` (configuration not stated), the “Percent Effect” value was 101.2%.

Regarding `CC(C(=O)N1CCCN(c2ccc(C#N)cc2)CC1)n1cccn1` (configuration not stated), the “Percent Effect” value was found to be 143.8%.

In the case of `CC(C)N1CCC(CC(=O)NCC2OCCc3ccccc32)CC1` (configuration not stated), the “Percent Effect” value is reported as -17.34%.

As to `CC(=O)NC1CCCN(c2nc3ccccc3cc2CO)C1` (configuration not stated), the “Percent Effect” value is on record as 8.297%.

With `CSc1ccc(CNC2(c3ccc(F)cc3)CCOCC2)cc1`, the “Percent Effect” value was -10.48%.

Take `O=C(NC1CC1)[C@H]1C[C@H]2OCC[C@H]2N(Cc2ccc(F)cc2)C1.O=C(O)C(F)(F)F`: the “Percent Effect” value is given as -3.794%.

`CCCN1CCC2(CC1)CN(C(=O)c1cccnc1)c1ccc(F)cc12.O=C(O)C(F)(F)F.O=C(O)C(F)(F)F`: the “Percent Effect” value came to 115.7%.

Take `Cc1cn2c(n1)CCC(NC(=O)c1ccc(CS(C)(=O)=O)o1)C2` (configuration not stated): the “Percent Effect” value was -5.623%.

For `Cc1ccc(CN2C[C@H](OCCN(C)C)[C@H]3OCCC[C@H]32)o1.O=C(O)C(F)(F)F.O=C(O)C(F)(F)F`, the “Percent Effect” value is on record as 11.84%.

Regarding `CCCn1nc2c(cc1=O)CN(Cc1cc(C)no1)CC2`, the “Percent Effect” value is given as 7.336%.

Regarding `CCc1noc(CN(CCC2CCCCC2)CC(N)=O)n1`, the “Percent Effect” value stood at 163.4%.

For `COc1ccc(C(=O)N2CCC(Oc3ccccc3C)(C(=O)O)CC2)o1`, the “Percent Effect” value was -4.68%.

Turning to `CC1CCC(NS(=O)(=O)CC(=O)NC2(C(N)=O)CCCC2)CC1` (configuration not stated), the “Percent Effect” value came to 92.28%.

Consider `CCC1CN(CCNS(C)(=O)=O)c2ccccc2O1` (configuration not stated), for which the “Percent Effect” value is -11.22%.

Take `CCn1c(CN2CCCC2)nnc1C1CCN(Cc2ccccn2)CC1`: the “Percent Effect” value is listed as -10.72%.

Consider `CCNC(=O)NC[C@@H]1C=C(C)[C@H](CC(=O)NCCN(C)C)C[C@H]1C(C)C`, for which the “Percent Effect” value is given as -8.573%.

Consider `O=C(NCC1CC1)c1cnc(-c2ccccc2)nc1`, for which the “Percent Effect” value was -4.836%.

Regarding `COc1ccc(-c2nc(C(=O)NCC3CCOC3)cs2)cc1OC` (configuration not stated), the “Percent Effect” value is 119.6%.

As to `N#Cc1ccc(N2CCCN(CC(=O)N3CCOCC3)CC2)cc1`, the “Percent Effect” value is -7.861%.

Regarding `COc1ccccc1OC1CN(C(=O)C(c2ccccc2F)N(C)C)C1` (configuration not stated), the “Percent Effect” value is listed as 10.69%.

On to `Cc1cccc(N2CCN(C(=O)Nc3cnn(CC(N)=O)c3)CC2)c1`, for which the “Percent Effect” value was -8.219%.

`Cc1nc(N2CCC(C(O)c3nccn3C)CC2)c2cccnc2n1` (configuration not stated): the “Percent Effect” value was -5.3%.

In the case of `COC(=O)CSCc1noc(-c2ccc(Cl)cc2)n1`, the “Percent Effect” value was found to be 23.78%.

On to `COC(=O)N1CCC(Nc2cccc(F)c2C(C)=O)CC1`, for which the “Percent Effect” value is 7.066%.

With `CC(NC(=O)NCCCN(C)S(C)(=O)=O)c1cccc(Cl)c1` (configuration not stated), the “Percent Effect” value was -5.228%.

As for `O=C(c1cccs1)N1CCC(Cn2nc(-c3ccco3)ccc2=O)CC1`, the “Percent Effect” value is -6.925%.

`CNC(=O)[C@@]12CCC3(CCN(C(=O)C(C)C)CC3)[C@@H]1CN(S(C)(=O)=O)C2`: the “Percent Effect” value stood at 104.1%.

As for `COc1cc(CCNC(=O)NCCC2CCCO2)ccc1C` (configuration not stated), the “Percent Effect” value is recorded as -11.71%.

For the compound `Cc1nn(C)c(C)c1CN(Cc1cccn1-c1ccccn1)C(C)C`, the “Percent Effect” value is recorded as -9.247%.

Take `CC(NC(=O)c1cccnc1N(C)C)c1ccccc1Cl` (configuration not stated): the “Percent Effect” value came out at 5.567%.

With `CN(Cc1n[nH]c2c1CCCC2)c1cc(N2CCOCC2)nc(N)n1`, the “Percent Effect” value was 14.47%.

With `Brc1ccc(CN2CCC(NCc3ncc[nH]3)CC2)cc1`, the “Percent Effect” value amounted to 0.1556%.

As to `Cc1ccc(NC(=O)Nc2cnc(N3CCN(C)CC3)nc2)c(Cl)c1`, the “Percent Effect” value is on record as -7.625%.
